From PubChem BioAssay AID1159580 (chemical genetic matrix, 2015)
The whole screen tested about 5,500 compounds, of which about 2,000 (36%) were called active. Not shown: some 18% with an inconclusive outcome. Rule as the data show it: active = normalized growth mostly below about 0.91 (no sharp cut-off); inconclusive = no clear call, values can overlap the other calls; inactive = mostly above about 0.92. This is one part of the list.

Assay: chemical genetic growth profiling, strain panel (AID 1159580);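 also: tested at 20 µM; growth read once vehicle control cultures reached saturation at 30 °C; 1 = growth at the plate median or of vehicle wells; lower values mean less growth of the strain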
Settings: S. cerevisiae deletion strains, growth OD

Measured: normalized growth

CC/C=C\C/C=C\C/C=C\C/C=C\C/C=C\CCCC(=O)OCC
inactive: locus YHR030C, strain SLT2, hits give low values 0.979 | locus YHR079C, strain IRE1, hits give low values 0.924 | locus YJL095W, strain BCK1, hits give low values 0.945 | locus YJR066W, strain TOR1, hits give low values 0.94 | locus YLR113W, strain HOG1, hits give low values 0.902 | locus YNL183C, strain NPR1, hits give low values 0.927 | locus YOR231W, strain MKK1, hits give low values 0.949 | locus YPL256C, strain CLN2, hits give low values 0.897
